21 compounds from PubChem BioAssay AID504803 (The Scripps Research Institute Molecular Screening Center, 2011) can be followed below.

Among all 340,000 compounds or so, about 1,700 (0.5%) were called active. This is one part of a sample in which actives are shown more often than they occur. Unmarked numbers belong to inactive results. Rule as the data show it: active = inhibition above about 36%; inactive = the rest.

For this assay, the target named is Serine protease HTRA1 (Homo sapiens) (UniProt Q92743). As to the kind of experiment: inhibition of human HTRA1 peptidase – biochemical, fluorescence polarization, HTS, primary screen (AID 504803).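 Also: 0% = enzyme with DMSO and 100% = wells lacking enzyme.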 The following applies: recombinant HTRA1, FP-rhodamine activity-based probe, at 5.96 µM, hits give high values. In general terms: Fluorescence polarisation rises when a labelled molecule tumbles more slowly, as on binding a larger partner.
Serine protease HTRA1 (Homo sapiens), sequence (Q92743 whole entry, looked up): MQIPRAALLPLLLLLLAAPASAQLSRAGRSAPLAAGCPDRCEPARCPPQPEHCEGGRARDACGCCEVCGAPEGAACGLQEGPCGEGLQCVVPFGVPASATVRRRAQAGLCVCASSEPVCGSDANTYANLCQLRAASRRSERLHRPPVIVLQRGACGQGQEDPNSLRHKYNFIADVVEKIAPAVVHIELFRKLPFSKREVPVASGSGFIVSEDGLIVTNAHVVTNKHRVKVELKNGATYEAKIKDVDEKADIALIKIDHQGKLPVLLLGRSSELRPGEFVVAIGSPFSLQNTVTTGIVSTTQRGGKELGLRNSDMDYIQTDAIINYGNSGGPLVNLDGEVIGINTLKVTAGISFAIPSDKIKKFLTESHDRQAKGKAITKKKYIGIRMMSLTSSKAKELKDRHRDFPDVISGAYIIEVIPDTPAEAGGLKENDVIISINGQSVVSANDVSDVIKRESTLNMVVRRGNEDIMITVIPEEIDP
`CCOc1cc(/C=N/NC(=O)c2ccncc2)cc(Br)c1O`: the inhibition (in general, the change of the read-out against control, counted positive when it falls) is 3.19%. The value for `C#CCN(C[C@@H]1[C@@H](OC(=O)NC2CC2)[C@@H](OC(=O)NC2CC2)Cn2c(=O)ccc(=O)n21)S(=O)(=O)c1ccc(C)cc1` was -1.46%. Next, `COc1ccc(-c2ccc3[nH]c4c(c3c2)CCN2C[C@H]3[C@H](C)ON(C)[C@H]3C[C@@H]42)cc1`: 6.55%. `Cc1cccc(N2CCN(c3ccc(NC(=O)/C=C\C(=O)O)cc3)CC2)c1`: the inhibition is 52% (active). Next, `Cc1cc(C(=O)COC(=O)C2CC2)c(C)n1-c1ccc(F)cc1`: 4.47%; `Cc1ccc(-c2nc3ccc(Cl)cn3c2Cc2ccccc2)cc1`: -74.4%; `Cc1cc(-c2csc(N)n2)c(C)n1-c1ccccc1`: 52.5% (active). The value for `c1ccc(Cn2nnc3c(NCC4CC4)ncnc32)cc1` was -4.95%; that for `NS(=O)(=O)c1ccc(CNC(=O)c2cc(S(=O)(=O)N3CCOCC3)ccc2N2CCCC2)cc1` was 0.13%; that for `Nc1cccc(OCCCCCOc2cccc(N)c2)c1` was 3.94%. On to `Cc1c(NC(=O)COC(=O)/C=C/c2cccc(F)c2)c(=O)n(-c2ccccc2)n1C`, for which the inhibition was -0.4%. Next, `COc1ccc2nc(-c3ccccn3)ccc2c1`: 4.04%; `O=C(NN=Cc1ccc2c(c1)CCC2)c1ccccc1O`: -0.46%; `COc1ccc2oc(=N)c(C(=O)Nc3ccc(Br)cc3)cc2c1`: -1.93%.

Turning to `CC1CCCC(C)N1C(=O)COC(=O)c1ccccc1C(=O)c1ccccc1` (stereo unspecified), the inhibition was 0.04%. Next, `CC(C)CCOc1ccc(C(=O)Nc2cc(S(=O)(=O)N3CCOCC3)ccc2N2CCOCC2)cc1`: -7.89%. The value for `COc1cccc(NC(=O)CN(C)C(=O)c2cc(Cl)nc3ccccc23)c1` was 0.82%; that for `Cc1ccc(NS(=O)(=O)c2ccc(N/N=C/c3ccccc3OCC(=O)O)c([N+](=O)[O-])c2)c(C)c1` was 37.7% (active); that for `CCCCCNC(=O)C1c2ccccc2Oc2ccccc21` was 0.55%. On to `Cc1ccc(Nc2nc(-c3ccc(O)cc3O)cs2)nc1`, for which the inhibition was 37.1% (active). Next, `Cc1cc([N+](=O)[O-])ccc1NS(=O)(=O)c1ccccc1`: -0.9%.
